High-throughput results as filed in PubChem BioAssay.
GLP1R inv ag = GLP-1 receptor (human) inverse agonism | HEK293 GLP-1R CRE-luciferase, luminescence, 24 h; GLP-1R form is constitutively active | Potency, µM (top dose mostly 38.3 µM), for inactives: at the top dose activity change, negative = inhibition, most hits filed as inhibitors | 410,000 compounds, 1.6% hits; note: % is set by controls: 0 for no effect and ±100 for the full control effect; nearly all actives have a fitted effect of over 55% in size
Target sequence (P43220 whole entry, looked up): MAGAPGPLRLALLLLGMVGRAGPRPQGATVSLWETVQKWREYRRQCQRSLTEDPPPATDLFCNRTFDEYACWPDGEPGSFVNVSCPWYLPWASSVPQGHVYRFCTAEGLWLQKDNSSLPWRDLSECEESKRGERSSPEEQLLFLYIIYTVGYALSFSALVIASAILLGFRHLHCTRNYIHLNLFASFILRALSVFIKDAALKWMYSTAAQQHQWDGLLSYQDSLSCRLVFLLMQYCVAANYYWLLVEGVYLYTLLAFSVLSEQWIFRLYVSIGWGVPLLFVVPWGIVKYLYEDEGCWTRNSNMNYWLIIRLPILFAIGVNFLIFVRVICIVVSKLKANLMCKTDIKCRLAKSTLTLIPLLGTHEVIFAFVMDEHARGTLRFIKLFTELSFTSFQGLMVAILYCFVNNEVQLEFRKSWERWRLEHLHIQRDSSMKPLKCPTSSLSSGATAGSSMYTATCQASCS
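Seeding at 200 cells/uL, 12 h culture, 24 hr compound treatment, then luciferase reagent and a luminescence read; cells are HEK293 stably expressing a constitutively active GLP-1R plus cAMP-responsive luciferase.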
HEK293 tox = cytotoxicity counter-screen for GLP-1 receptor inverse agonists. HEK293 cAMP-luciferase reporter cells, luminescence, 24 h. Potency, µM (highest dose often 38.3 µM), for inactives: at the top dose activity change, negative = inhibition, actives largely listed as inhibitors. 410,000 compounds, 0.13% hits;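 note: loss of luciferase light is scored as toxicity; % is set by controls: 0 for no effect and ±100 for the full control effect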
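A 23 nL compound transfer followed 12 hours of cell culture at 37 deg C; exposure then lasted 24 hr. Luciferase assay detection reagent was dispensed and plates read for luminescence after a 12 min room-temperature wait.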
GLP1R ag = activates the human GLP-1 receptor. HEK293 GLP-1R CRE-luciferase, luminescence, 4-6 h; cells express a hypersensitive GLP-1R form. P43220. Potency, µM (titrated, usually from 45.6 µM), for the others: top-dose activation, actives largely listed as activators. AID 624172. 380,000 compounds, 0.007% hits; note: % of control where 0% means no effect
PTHR1 ag = activates the human parathyroid hormone receptor PTHR1. HEK293 GP2 PTHR1 cells, GloSensor cAMP luminescence, 1 h. Potency, µM (top dose mostly 115 µM), inactives show top-dose activation, usual class: activators. 410,000 compounds, 0.075% hits; note: nearly all actives have a fitted effect of over 55% in size
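HEK-293-derived GP2 cells expressing PTHR1 and a GloSensor cAMP reporter, 3,000/well, plated overnight, given luciferin plus IBMX (each 0.5 mM as added) for 1 h at 37 °C, then compound for 1 h at 37 °C. Luminescence was read after 15 min at room temperature.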
Numbers without * were called inactive; i = inactive; ? = inconclusive; · = not tested or not shown; [ ] = another dose, or the depositor's remark. Only some compounds are listed: those with a hit (about 1.7% of all), similar ones and a draw of the others. Calls come from the whole dose curve; as a rule, active = well fitted curve in the direction sought with a large enough effect; inconclusive = small, poorly fitted or top-dose-only effect, or another doubt; inactive = no such curve, though single readings can be large; an effect the other way counts as inactive or inconclusive. Potency is the fitted concentration of half-maximal effect.

SMILES	GLP1R inv ag	HEK293 tox	GLP1R ag	PTHR1 ag
Clc1ccc([C@H]2CC3CCC2N3)cn1 (stereo not given in full)	·	·	-1%[96 µM]	·
O=C(Nc1cc(Sc2nc3ccccc3s2)cc([N+](=O)[O-])c1)c1ccccc1	?	?	-4%	-35%
C=C1C(=O)O[C@@H]2C[C@@H](C)[C@@H]3C=CC(=O)[C@@]3(C)[C@@H](OC(C)=O)[C@H]12	4.5µM*	?	-23%	-49%
COc1cccc(/C=N/Nc2ccc([N+](=O)[O-])cc2)c1O	1.8µM*	?	6%	-26%
Cc1ccc(C(=O)Nc2nc3ccccc3[nH]2)cc1	1.3µM*	-13%	-6%	-41%
CN1C(=O)C(=Cc2ccccc2OCc2ccccc2Cl)C(=O)N(C)C1=O	10µM*	-22%	10%	i
COc1ccccc1/C=C/C1(C(=O)NC2CCCC2)CC(=O)N1c1ccc(F)cc1 (stereo not given)	3.5µM*	?	-1%	-6%[57.5 µM]
NCC(=O)c1ccccc1	9%	6%	7%	-7%
Cc1nc(N2N=C3/C(=C/c4ccc(F)cc4)CCCC3C2c2ccc(F)cc2)sc1C(=O)N(C)C (stereo not given)	10µM*	410%	-4%	-21%
Cc1ccsc1C(=O)C1CCCN(Cc2cccc(OCCO)c2)C1 (stereo not given)	-10%	-13%	11%	i
CC[C@H](OC(C)=O)C(C[C@H](C)NC)(c1ccccc1)c1ccccc1	·	·	9%[96 µM]	·
CCCCn1c(=N)n(CC(O)COc2ccccc2)c2ccccc21 (stereo not given)	8.9µM*	?	2%	-14%
COC(=O)C1=C(c2ccc(OC(F)(F)F)cc2)C[C@@H]2CC[C@H]1N2C(=O)NCc1cccc2ccccc12	7.9µM*	1%	1%	-9%
CCN(CC)C(=O)c1ccc(NC(=O)c2cn(-c3ccccc3)nc2-c2ccc(OC)cc2)cc1	4.5µM*	3%	9%	i
COc1cccc(CC(=O)N2CCN(Cc3cccc(Cl)c3)CC2)c1	?	-16%	13%	-14%
Cc1ccc(-c2n[nH]c3c2C(c2cccs2)N(c2ccc(Cl)cc2)C3=O)cc1 (stereo not given)	7.9µM*	?	-13%	-61%
COC(=O)C1=C(c2ccc(OC(F)(F)F)cc2)C[C@@H]2CC[C@H]1N2C(=O)NC1Cc2ccccc2C1	7%	-4%	0%	-13%
Cc1cccc(C(=O)N2CCC(=O)N(C(COCc3cccc(Cl)c3)Cc3ccccc3)CC2)c1 (stereo not given)	8.9µM*	-8%	4%	i
CC1CN(c2nc(-c3ccc(Br)cc3)nnc2-c2ccccc2)CC(C)N1 (stereo not given)	2.8µM*	?	5%	i
Cc1ccc(NC(=O)C2CCN(C(=O)c3cnn(-c4ccccc4)c3-n3cccc3)CC2)cc1Cl	?	-15%	·	-9%
COc1cc(OC)c(OC)cc1CN1CCN(C(=O)COc2ccc3ccccc3c2)CC1	?	4%	1%	i
Cc1ccsc1C(=O)C1CCCN(Cc2cccc(-n3cccn3)c2)C1 (stereo not given)	7.9µM*	4%	21%	0%
COc1ccc(-c2cc(CNc3nc(NC(C)C)nc4cc(-c5ccccc5)sc34)on2)cc1	?	?	7%	i
CCOP(=O)(OCC)O/C(=C/Cl)c1ccc(Cl)cc1Cl	·	·	11%	·
CC1CCC(C(C)C)C(OCC(O)CN2CCCC(C)C2)C1 (stereo not given)	8.9µM*	?	-2%	4%
SMILES	GLP1R inv ag	HEK293 tox	GLP1R ag	PTHR1 ag
C=C1CC2(CC(c3ccccc3)OC(c3ccccc3)C2)OC1=O (stereo not given)	?	?	-5%	-52%
COC(=O)c1cc(=O)n(-c2ccc(F)cc2)c(=Nc2ccc(F)cc2)s1	4.5µM*	?	-6%	-55%
Cc1cc(C)cc(NC(=O)CCCn2c3ccccc3c(=O)c3ccccc32)c1	3.5µM*	75%	·	i
O=C1OCCC1Sc1nc(-c2ccccc2)cs1 (stereo not given)	4%	65%	-1%	i
c1ccc2c[n+](CCCCCCCCCC[n+]3ccc4ccccc4c3)ccc2c1	·	·	·	-27%[57.5 µM]
COc1ccc(CNCC(=O)N2CCC3(CC2)OCCO3)cc1	3%	-3%	3%	-13%[57.5 µM]
Cc1cccc(N(C)S(=O)(=O)c2cc(-c3cnc(C4CC4)o3)ccc2C)c1	4%	-1%	·	-56%
O=C(CCl)Nc1cc(SCC(O)CO)cc([N+](=O)[O-])c1 (stereo not given)	?	4µM*	8%	-46%
CCC(=C(c1ccc(OC)cc1)c1ccc(OC)cc1)c1cn(CC(O)CN2CCN(C)CC2)c2ccccc12 (stereo not given)	10µM*	?	-22%	i
FC(F)(F)c1cnc(NNC(=S)Nc2ccccc2Cl)c(Cl)c1	5µM*	?	0%	-84%
Cc1c(CN2CCC(CO)(CCOc3ccccc3)CC2)[nH]c2c(Cl)cccc12	4.5µM*	?	10%	i
CCN(CC)CCNC(=O)c1cc2c(-c3ccc(Cl)cc3)nn(C)c2s1	5.6µM*	?	-7%	-6%
COc1cccc(/C=N/NC(N)=S)c1OCc1ccccc1Cl	11µM*	?	10%	0%
O=S(=O)(O)c1cc(O)c(N=Nc2ccc(O)cc2O)c2ccccc12	24%	?	-2%	-13%
CN1C(=O)C(=Cc2ccccc2OCc2ccc(C(=O)O)cc2)C(=O)N(C)C1=O	26%	-2%	0%	i
CCCCCC(O)C1C(=O)OC(C)C(O)\C=C/C=C\C=C/C=C\C=C(\C)C(O)C(O)C(O)CC(O)CC(O)CC(O)CC(O)CC1O (stereo not given)	·	·	0%	·
COC(=O)C1=C(c2ccc(OC(F)(F)F)cc2)C[C@@H]2CC[C@H]1N2C(=O)NC1CCCCC1	13µM*	9%	2%	i
COc1ccc(-c2nn(-c3ccccc3)cc2C(=O)N2c3ccc(C)cc3C3CN(C)CCC32)cc1 (stereo not given)	14µM*	4%	9%	i
Cc1ccccc1CN1CCN(Cc2ccccc2)CC1	-22%	7%	1%	45µM*
CCCCCCCCCCCCCCCC[n+]1ccc(/C=N/O)cc1	8.9µM*	?	-19%	-16%
Fc1ccc(CCNCc2cccc(Cl)c2)cc1	?	-2%	17%	6%[57.5 µM]
O=c1[nH]c2ccccc2n1C1CCN(Cc2ccc(-c3nc4ccc(F)cc4nc3-c3ccccc3)cc2)CC1	4.5µM*	?	-3%	-18%
COc1cc(CN2CCCC(C(=O)c3sccc3C)C2)cc(OC)c1O (stereo not given)	9%	1%	-4%	i
COc1ccccc1N1CCN(Cc2ccccc2Cl)CC1	0%	1%	0%	-18%[57.5 µM]
COc1cc(NC(=O)c2csc(N)n2)cc(C(=O)Nc2cccc(C(F)(F)F)c2)c1	4µM*	?	0%	-85%
